Shown are actives, neighbours in structure and some others; about 2.4% of the full set was active somewhere.
ASK1 primary: ASK1 kinase inhibitors, primary screen, biochemical, AlphaScreen | Mitogen-activated protein kinase kinase kinase 5 (Homo sapiens), Q99683 | AlphaScreen MKK6 phosphorylation by ASK1, luminescence | inhibition, % at 7.44 µM | actives 0.99% (n = 22,000) | AID 1159602, 2016; in the data active = inhibition above about 35%;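 note: 0% = median of compound wells and 100% = no enzyme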
ULK1 inh: ULK1 kinase inhibitors, primary screen, biochemical, AlphaScreen | actives 1.9% (n = 30,000) | AID 1259251, 2017 | AlphaScreen Atg13 phosphorylation by ULK1, luminescence | inhibition, % at 5.96 µM; in the data active = inhibition above about 43%;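 note: 0% = median of compound wells and 100% = no enzyme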
AlphaScreen intf: AlphaScreen signal interference by compounds, dose response, artefact control for ASK1 inhibitor project, biochemical, TruHits beads. shares compounds with ASK1 primary. signal interference counterscreen. IC50, µM. actives 20% (n = 220);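 active = IC50 of 10 µM or lower in the counterscreen; inactive = IC50 above 10 µM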;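 note: loss of AlphaScreen light from TruHits beads alone with no ASK1 enzyme present; potency of signal reduction so a low IC50 flags an assay artifact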
Numbers without * were called inactive; i = inactive; / = no result given; ! = a repeat was not active.

SMILES	ASK1 primary	ULK1 inh	AlphaScreen intf
Cn1cc(-c2ccc3cnc(Nc4ccc(-n5cnc(N6CCOCC6)n5)cc4)nc3c2OCCN2CCOCC2)cn1	1	33	/
COc1cc2nc(Nc3nc4ccccc4n3C)nc(Nc3cc(OC)c(OC)c(OC)c3)c2cc1OC	8	1	/
c1cc(Nc2nc(NC3CC3)c3ncn(-c4ccsc4)c3n2)ccn1	-3	-3	/
CCN(CC)C(=O)C1CCCN(c2cc(C(=O)Nc3ccc(NC(C)=O)cc3)c3ccccc3n2)C1 (centres undefined)	-5	7	/
COc1cc(Nc2cc(Nc3nc4ccccc4n3C)ncn2)cc(OC)c1OC	10	1	/
O=C(NC1CC1)c1ccc(-c2nc(NCc3cccc(C(F)(F)F)c3)c3ncn(-c4ccccc4)c3n2)cc1	45*	-6	>20
Cc1ccc(-c2ncn(-c3ccc(Nc4ncc(Cl)c(-c5cnn(C)c5)n4)cc3)n2)cn1	16	7	/
COc1ccc(-c2cncc3ccc(C(=O)NCc4ccccc4)nc23)cc1	/	26	/
CC(=O)c1cccc(-c2nc(NCc3cccnc3)c3ncn(C4CCCCC4)c3n2)c1	3	-18	/
O=C1C(=O)c2ncccc2-c2cccnc21	/	38	/
CCN(CC)c1nc(Nc2ccc(N3CCOCC3)cc2)nc(N2CCN(Cc3ccc4c(c3)OCO4)CC2)n1	43*	8	>19
c1cnc2ccc(Nc3nccc(NCc4nc5ccccc5[nH]4)n3)cc2c1	-11	-16	/
COc1cc(Nc2cc(C)nc(Nc3cc(OC)c(OC)c(OC)c3)n2)cc(OC)c1OC	-12	-25	/
CNS(=O)(=O)c1ccccc1Nc1cc(Nc2ccc(N3CCCC3=O)cc2)ncc1C(F)(F)F	-6	50*	/
CC(C)n1cnc2c(Nc3ccc4c(c3)OCO4)nc(Nc3ccc(N4CCOCC4)cc3)nc21	36*	12	>20
Oc1ccc(Cl)c2cccnc12	/	11	/
CC(C)n1cnc2c(Nc3ccc(Oc4ccccc4)cc3)nc(N3CCOCC3)nc21	42*	17	>20
COc1cc2nc(Nc3ccc(N4CCOCC4)cc3)nc(NCc3ccccc3)c2cc1OC	41*	-7	i
NC(=O)c1cccc(Nc2ccc(C(F)(F)F)cc2)n1	10	14	/
CS(=O)(=O)Nc1cccc(-c2ccnc(Nc3cccc(S(N)(=O)=O)c3)n2)c1	-1	26	/
Oc1ccc(CCNc2nc(Nc3ccc4ncccc4c3)nc3c2ncn3Cc2ccc(C(F)(F)F)cc2)cc1	9	-50	/
Cn1cnnc1-c1ccc(Nc2nccc(-c3ccc(NS(C)(=O)=O)cc3)n2)cc1	1	-14	/
Oc1cccc2c1CC=CC2	/	10	/
Fc1cc(-c2nc(Nc3cccc(CN4CCCC4)c3)ncc2F)cc(N2CCOCC2)c1	11	70*	/
Cc1ncn(-c2ccc(Nc3ncc4cccc(-c5ccnc(N6CCOCC6)c5)c4n3)cc2)n1	24	16	/
SMILES	ASK1 primary	ULK1 inh	AlphaScreen intf
COc1cc(Nc2nc(Nc3cccnc3)ncc2C)cc(OC)c1OC	5	33	/
c1ccc(-n2cnc3c(NCc4cccnc4)nc(Nc4ccc(N5CCOCC5)cc4)nc32)cc1	39*	-1	i
c1nc(NC2CC2)cc(-c2ccc(N3CCOCC3)nc2)n1	-1	4	/
CC(=O)Nc1ccc(Nc2nc(Nc3ccnn3C)ncc2C)cc1	9	23	/
c1ccc(CN2CCC(Nc3nc(Nc4ccc(N5CCOCC5)cc4)nc4c3ncn4-c3ccsc3)CC2)cc1	43*	11	9.3*
Nc1nc(Nc2ccc(N3CCOCC3)cc2)cc(NC2CCN(Cc3ccccc3)CC2)n1	43*!	19	>23
Nc1cc(Nc2ccccc2CO)c(C(F)(F)F)cn1	9	56*	/
CCN(CC)C(=O)C1CCCN(c2cccc(C(=O)Nc3ccc(NC(C)=O)cc3)c2)C1 (centres undefined)	-20	2	/
O=C1CC(c2ccc(Cl)cc2)CC(=O)N1	/	-5	/
COc1c(-c2cnn(C)c2)ccc2cnc(Nc3ccc(-n4cnc(N5CCOCC5)n4)cc3)nc12	42*	83*	>19
CC1CN(c2ncn(-c3ccc(Nc4ncc5ccc(-c6cnn(C)c6)c(Cl)c5n4)cc3)n2)CC(C)O1 (centres undefined)	6	53*	/
Cc1cc(N2CCCCC2)nc(N2CCN(C(=O)Nc3cccc(Cl)c3)CC2)n1	/	-15	/
CCCNc1nc(N2CCCC(C(=O)N(CC)CC)C2)ncc1C (centres undefined)	-5	3	/
c1ccc(OCCNc2nc(NCCN3CCOCC3)nc3c2ncn3C2CCCCC2)cc1	-8	-10	/
CNC(=O)c1ccccc1Nc1cc(Nc2ccc3[nH]cc(C4=CCNCC4)c3c2)ncc1C(F)(F)F	28	-38	/
Nc1nc2ccccc2n1Cc1ccc(F)cc1	/	7	/
O=C1CCCN1CCCNc1nc(Nc2ccc(-n3ccnc3)cc2)nc2c1ncn2-c1ccsc1	47*	25	>20
Cc1cc(NC2CC2)nc(Nc2cccc(N(C)C)c2)n1	19	-6	/
O=C1CCCN1CCn1cnc2c(NCCO)nc(N3CCOCC3)nc21	2	-6	/
Cc1[nH]ncc1-c1ccc2nc(NC(=O)C3COc4ccc(F)cc4C3)sc2c1 (centres undefined)	39*	14	>19
CC(C)n1cnc2c(Nc3ccc(N4CCOCC4)cc3)nc(Nc3ccc4ncccc4c3)nc21	12	29	/
Cc1nc(N2CCN(c3ccc([N+](=O)[O-])cc3)CC2)c(C#N)c(C)c1[N+](=O)[O-]	/	5	/
COc1cc(Nc2nc(Nc3ccc(N4CCOCC4)cc3)c3ncn(Cc4ccc(C(F)(F)F)cc4)c3n2)cc(OC)c1OC	37*	4	>18
COc1cc(Nc2cc(C)nc(Nc3ccc(-n4ccnc4)cc3)n2)cc(OC)c1OC	8	-12	/
COc1cc(NC(=O)c2cccc(Nc3ccc(-n4ccnc4)cc3)c2)cc(OC)c1OC	35	23	/
SMILES	ASK1 primary	ULK1 inh	AlphaScreen intf
COc1ccc(CCNc2nc(Nc3ccc(N4CCOCC4)cc3)nc3c2ncn3-c2ccsc2)cc1	37*	15	7.4*
COc1cc2nc(Nc3ccc(-n4ccnc4)cc3)nc(Nc3ccc(NC(C)=O)cc3)c2cc1OC	13	-28	/
Cc1cccc(Nc2ccc3c(cnn3-c3cccc(C(=O)NCCN4CCN(CC5CC5)CC4)c3)c2)c1Cl	36*	-35	>19
COc1cc2nc(Nc3ccc(N4CCOCC4)cc3)nc(Nc3ccc4c(c3)OCO4)c2cc1OC	54*	-1	4.8*
O=C(C1CCC(Nc2nccc(-c3ccc4nc(C5CC5)[nH]c(=O)c4c3)n2)CC1)N1CCCC1 (centres undefined)	-6	23	/
Cc1cc(-n2c(C)nc3ncccc3c2=O)ccc1NC(=O)c1cccc(Br)c1	/	15	/
Oc1cc(O)cc(O)c1	/	7	/
COc1ccc2c(c1)CC(c1nc(Nc3ccc(-c4cn[nH]c4)cc3)c3cc(OC)ccc3n1)CO2 (centres undefined)	-26	-46	/
CN(C)c1cccc(Nc2nccc(NCCOc3ccccc3)n2)c1	43*	-3	i

Screening data: PubChem BioAssay, The Scripps Research Institute Molecular Screening Center
